HCV inhibitor: qHTS Assay for Inhibitors of Hepatitis C Virus (HCV); Potency, µM (titrated, usually from 41.8 µM), actives largely listed as inhibitors; AID 651820, 2012; 3.4% of 340,000 active; Huh7.5.1 HCVcc-Cre infection, luciferase reporter, 44 h
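Reporter virus HCVcc-Cre (~0.5 moi) infects cells exposed to compound; seeding density 1,000 cells/well with 4 h settling beforehand. Luminescence, 15 sec read, taken 44 h post-infection following a 15 min RT substrate incubation.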
Shiga inhibitor: A qHTS for Small Molecule Inhibitors of Shiga Toxin; Vero cells, Shiga toxin protein synthesis inhibition reporter; inhibition, % at 38.7 µM; 9.2% of 290,000 active; AID 2315, 2010; in the data active = inhibition mostly above about 28%, no sharp cut-off; inactive = mostly below about 43%
Pf growth 48h: Primary qHTS for delayed death inhibitors of the malarial parasite plastid, 48 hour incubation; 5.9% of 310,000 active; Potency, µM (doses to about 28.7 µM), actives largely listed as inhibitors; P. falciparum luciferase growth in erythrocytes, 48 h
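Read-out is firefly luciferase luminescence from an integrated reporter in P. falciparum, so falling signal marks reduced parasite growth. Infected erythrocytes were at 2% hematocrit and 0.1% parasitemia (final) in Albumax-supplemented RPMI 1640.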
Cycloheximide cs: Cycloheximide Counterscreen for Small Molecule Inhibitors of Shiga Toxin | 12% of 300,000 active | cell reporter, cycloheximide protein synthesis inhibition counterscreen | max response, %; in the data active = max response mostly above about 13%, no sharp cut-off; inactive = mostly below about 14%; also: read at 38.3 µM for the half of the compounds with a filed dose
Pf growth 96h: Primary qHTS for delayed death inhibitors of the malarial parasite plastid, 96 hour incubation; P. falciparum luciferase reporter growth, 96 h; Potency, µM (highest dose often 28.7 µM), hits mostly inhibitors; 6.9% of 320,000 active
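Compounds incubated with erythrocytes infected by luciferase-expressing P. falciparum (2% hematocrit, 0.05% parasitemia final) for 96 hours, 37 C in 5% CO2. Growth inhibition scored as decreased luciferase luminescence.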
HCMV antiviral: qHTS Assay for inhibitors of the human cytomegalovirus (HCMV). HFF cells, HCMV-luciferase reporter, 72 h; stronger effect = lower value. AID 1259415, 2018. 4.5% of 410,000 active. activity change, negative = inhibition, % at 57.5 µM; in the data active = activity change below about -60%; inconclusive = no clear call, values can overlap the other calls; inactive = above about -39%
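Compounds were evaluated in HFFs infected with an HCMV luciferase reporter virus (MOI 1 PFU/cell). Luciferase in lysates collected 72 h post infection served as the replication measure.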
A number is an active result; [ ] = dose if it differs, or a comment. The list is not random: actives were taken first. Their share in the collection is about 21%. Unless noted, calls follow the shape of the dose curve; as a rule, active = well fitted inhibition curve with a large enough effect; inconclusive = small, poorly fitted or top-dose-only effect, or another doubt; inactive = no such curve, though single readings can be large or run the other way.

CO[C@H]1C[C@@H]2CC[C@@H](C)[C@@](O)(O2)C(=O)C(=O)N2CCCC[C@H]2C(=O)O[C@H]([C@H](C)C[C@@H]2CC[C@@H](OCCO)[C@H](OC)C2)CC(=O)[C@H](C)/C=C(\C)[C@@H](O)[C@@H](OC)C(=O)[C@H](C)C[C@H](C)/C=C/C=C/C=C/1C was read as Pf growth 48h 1.5µM and Pf growth 96h 2.1µM.
Screening COc1ccc(S(=O)(=O)NCC2CCCN(C(=O)c3ccco3)C2)cc1 (stereo not drawn) returned HCV inhibitor inactive, Shiga inhibitor inactive, Pf growth 48h inactive, Cycloheximide cs inactive, Pf growth 96h inconclusive and HCMV antiviral inactive.
For CCCCC1(c2ccc(F)cc2)NC(=O)N(CC(=O)Nc2ccc(N3CCOCC3)cc2)C1=O (stereo not drawn) the results were HCV inhibitor inconclusive and HCMV antiviral inactive.
`CSc1ccc(C(=O)C2CCCN(C(=O)c3nn(C)c(=O)c4ccccc34)C2)cc1` (stereo not drawn) gave HCV inhibitor 13µM, Shiga inhibitor inactive, Pf growth 48h inactive, Cycloheximide cs inactive, Pf growth 96h inactive and HCMV antiviral inactive.
For Cc1onc(-c2c(Cl)cccc2Cl)c1C(=O)Nc1nccs1 the results were HCV inhibitor inactive, Shiga inhibitor inactive, Pf growth 48h inactive, Cycloheximide cs inactive, Pf growth 96h inactive and HCMV antiviral inactive.
CCN(c1ccccc1)S(=O)(=O)c1cc(C(=O)Nc2ccccc2Cl)ccc1F was read as HCV inhibitor inconclusive, Shiga inhibitor inactive, Pf growth 48h inactive, Cycloheximide cs inactive, Pf growth 96h 2.9µM and HCMV antiviral -63.
`O=C(c1cc(-c2ccco2)on1)N1CCCc2ccccc21` gave HCV inhibitor inactive, Shiga inhibitor 105, Pf growth 48h inactive, Cycloheximide cs 16, Pf growth 96h inactive and HCMV antiviral inactive.
Screening COc1ccc(Br)cc1/C=N/NS(=O)(=O)c1ccccc1 returned HCMV antiviral -87.
O=C1CS/C(=N/N=C/c2ccco2)N1Cc1ccc(F)cc1 was read as HCV inhibitor inactive, Shiga inhibitor inactive, Pf growth 48h inactive, Cycloheximide cs inactive, Pf growth 96h inactive and HCMV antiviral inactive.
For Cc1cccc(NC(=O)CN2C(=O)N/C(=C/c3ccc(-c4cccc(C(=O)O)c4C)o3)C2=O)c1 the results were HCV inhibitor inactive, Shiga inhibitor 44.9, Pf growth 48h inactive, Cycloheximide cs 26.5, Pf growth 96h inactive and HCMV antiviral inactive.
For Cc1cc2nc(C3CCCN(C(=S)Nc4ccccc4)C3)[nH]c2cc1C (stereo not drawn) the results were HCV inhibitor inconclusive, Shiga inhibitor inactive, Pf growth 48h inactive, Cycloheximide cs 35, Pf growth 96h inactive and HCMV antiviral inactive.
For COc1cc(/C=C/c2ccc3cccc(O)c3n2)cc(Br)c1OC the results were HCV inhibitor 11µM, Shiga inhibitor 164, Pf growth 48h inconclusive, Cycloheximide cs 78, Pf growth 96h inconclusive and HCMV antiviral inconclusive.
`COc1ccc(OC)c(C2c3c(-c4ccc(Br)cc4)n[nH]c3C(=O)N2c2ccc(Cl)cc2)c1` (stereo not drawn) gave HCMV antiviral -104.9.
Screening COC(=O)C1CCCN1S(=O)(=O)c1ccc2ccccc2c1 (stereo not drawn) returned HCV inhibitor inactive, Shiga inhibitor inactive, Pf growth 48h 10µM, Cycloheximide cs inactive and HCMV antiviral inactive.
For Cc1noc(C)c1C(=O)NCCc1ccc(Cl)cc1 the results were HCV inhibitor inactive, Shiga inhibitor inactive, Pf growth 48h inactive, Cycloheximide cs inactive and HCMV antiviral inactive.
Screening COc1cccc(C(O)c2ncc(-c3ccc(C(F)(F)F)cc3)[nH]2)c1 (stereo not drawn) returned HCMV antiviral inactive.
Screening CCc1ccc(/C=C(/C#N)c2nc(-c3ccc(C)cc3)cs2)cc1 returned HCMV antiviral inactive.
For O=C(NC(=S)Nc1ccc(CN2CCOCC2)cc1)c1ccc(-c2ccc(Br)cc2)o1 the results were HCV inhibitor inactive, Shiga inhibitor inactive, Pf growth 48h 13µM, Cycloheximide cs inactive and Pf growth 96h inconclusive.
For CC(=O)Nc1ccc(C(=O)Nc2ccncc2)cc1 the results were HCV inhibitor inactive, Shiga inhibitor inactive, Pf growth 48h inactive, Cycloheximide cs inactive, Pf growth 96h inactive and HCMV antiviral inactive.
